Assay results: PubChem BioAssay AID602124 (The Scripps Research Institute Molecular Screening Center, 2011)
Hit rate of the full screen: of about 1,300 compounds, about 630 (48%) were called active. Rule as the data show it: active = inhibition above about 6.5%; inactive = the rest. The set was probably picked from earlier hits. These entries were drawn from the full list.

Target: Tyrosine-protein kinase ABL1 (Homo sapiens) + Ras and Rab interactor 1 (Homo sapiens) (UniProt P00519+Q13671)
Test: disruptors of human Abl and Rin1 association – biochemical, TR-FRET, confirmation (AID 602124)
Conditions: TR-FRET Rin1-Abl binding, purified proteins; at 7.35 µM; stronger effect = higher value

Chain of Tyrosine-protein kinase ABL1 (Homo sapiens) + Ras and Rab interactor 1 (Homo sapiens) (P00519 whole entry, looked up): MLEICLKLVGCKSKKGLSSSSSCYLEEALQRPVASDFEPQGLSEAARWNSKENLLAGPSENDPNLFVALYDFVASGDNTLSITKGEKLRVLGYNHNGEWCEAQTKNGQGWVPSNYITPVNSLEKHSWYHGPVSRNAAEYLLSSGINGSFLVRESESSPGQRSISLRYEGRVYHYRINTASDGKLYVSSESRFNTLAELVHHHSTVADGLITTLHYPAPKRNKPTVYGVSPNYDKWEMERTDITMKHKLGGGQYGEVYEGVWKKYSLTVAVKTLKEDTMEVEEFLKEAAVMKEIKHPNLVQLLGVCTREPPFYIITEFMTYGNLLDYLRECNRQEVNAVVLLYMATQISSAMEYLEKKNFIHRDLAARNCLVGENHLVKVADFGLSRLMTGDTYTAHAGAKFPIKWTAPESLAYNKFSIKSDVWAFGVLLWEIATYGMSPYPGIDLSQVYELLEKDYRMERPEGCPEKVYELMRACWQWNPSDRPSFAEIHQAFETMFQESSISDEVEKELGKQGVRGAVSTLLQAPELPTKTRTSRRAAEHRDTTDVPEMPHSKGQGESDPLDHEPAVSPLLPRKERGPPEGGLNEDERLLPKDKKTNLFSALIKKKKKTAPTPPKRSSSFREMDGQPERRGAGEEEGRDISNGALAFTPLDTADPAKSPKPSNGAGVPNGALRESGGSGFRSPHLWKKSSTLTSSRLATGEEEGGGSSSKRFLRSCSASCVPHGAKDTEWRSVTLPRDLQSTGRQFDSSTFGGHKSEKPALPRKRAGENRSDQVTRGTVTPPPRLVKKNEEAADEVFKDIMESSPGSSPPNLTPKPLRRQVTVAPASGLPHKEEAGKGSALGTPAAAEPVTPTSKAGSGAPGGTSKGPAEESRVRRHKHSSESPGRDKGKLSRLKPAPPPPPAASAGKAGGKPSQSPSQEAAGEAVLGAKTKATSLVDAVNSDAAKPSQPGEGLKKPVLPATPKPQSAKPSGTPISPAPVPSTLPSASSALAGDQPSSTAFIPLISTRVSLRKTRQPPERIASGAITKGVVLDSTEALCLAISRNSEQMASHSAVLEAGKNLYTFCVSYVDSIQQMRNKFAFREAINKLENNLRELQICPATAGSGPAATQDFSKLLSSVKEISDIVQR
Chain of Tyrosine-protein kinase ABL1 (Homo sapiens) + Ras and Rab interactor 1 (Homo sapiens) (Q13671 whole entry, looked up): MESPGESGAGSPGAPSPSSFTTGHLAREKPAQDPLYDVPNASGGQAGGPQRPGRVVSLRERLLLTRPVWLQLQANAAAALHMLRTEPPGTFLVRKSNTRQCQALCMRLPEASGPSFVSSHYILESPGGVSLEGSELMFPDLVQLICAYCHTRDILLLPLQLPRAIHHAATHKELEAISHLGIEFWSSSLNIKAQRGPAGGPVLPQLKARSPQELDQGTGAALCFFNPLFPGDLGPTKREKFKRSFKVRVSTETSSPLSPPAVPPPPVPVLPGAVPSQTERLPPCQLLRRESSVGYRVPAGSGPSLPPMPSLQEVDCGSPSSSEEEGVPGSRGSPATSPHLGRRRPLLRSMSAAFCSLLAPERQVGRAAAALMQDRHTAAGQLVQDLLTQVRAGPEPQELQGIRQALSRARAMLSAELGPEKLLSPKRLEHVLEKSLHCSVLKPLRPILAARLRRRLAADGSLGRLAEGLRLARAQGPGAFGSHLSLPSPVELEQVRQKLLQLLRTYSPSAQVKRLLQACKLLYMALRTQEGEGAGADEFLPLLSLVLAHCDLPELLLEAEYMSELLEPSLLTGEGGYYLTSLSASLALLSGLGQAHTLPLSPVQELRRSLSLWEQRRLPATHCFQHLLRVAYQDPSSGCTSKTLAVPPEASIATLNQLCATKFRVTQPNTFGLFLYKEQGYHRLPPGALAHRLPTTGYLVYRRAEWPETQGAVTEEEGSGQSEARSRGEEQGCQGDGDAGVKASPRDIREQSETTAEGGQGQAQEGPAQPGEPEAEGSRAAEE

inhibition, active:
Cc1ccccc1CN1C[C@@H]2C[C@@H](c3ccc4nsnc4c3)N3CCC[C@@]23C1=O 22%
C#CCOCCOCCOCCNc1nc(N2CCN(C(=O)C(Cc3ccc(O)cc3)n3cc(C(N)CC(C)C)nn3)CC2)nc(N2CCN(C(=O)C(Cc3ccc(O)cc3)n3cc(C(N)C(C)CC)nn3)CC2)n1 (stereo not given) 13.9%
Oc1cccc2cc(-c3ccncc3)cnc12 20.6%
C[C@@H]1CN([C@H](C)CO)S(=O)(=O)c2ccc(C#C[C@@H](C)O)cc2O[C@@H]1CN(C)Cc1ccc(-c2ccccc2)cc1 32.5%
CCOC(=O)N1CCN(C(=O)C2CCN(c3ncnc4c3sc3cccc(F)c34)CC2)CC1 28.5%
COC(=O)c1ccc(COC(=O)C2CCN(S(=O)(=O)c3c(Cl)cccc3Cl)CC2)o1 16.6%
CSc1ncnc2c1ncn2CC(=O)C1CCC2C3CCC4=CC(=O)CCC4(C)C3CCC12C (stereo not given) 11.9%
CCOC(=O)N1CCN(C(=O)C2CCCN(c3ncnc4c3sc3cccc(F)c34)C2)CC1 (stereo not given) 9.09%
Nc1cc(=O)c2[nH]cnc2[nH]1 18.1%
CC(=O)NC(c1cccs1)c1cc(Br)c2cccnc2c1O (stereo not given) 15.9%
Cc1ccccc1C(=O)N1CCC(C(=O)Nc2ccc(S(=O)(=O)N(C)C(C)C)cc2)CC1 9.43%
CN(Cc1c(F)cccc1Cl)C(=O)CNC(=O)c1ccc2c(c1)OCO2 45.8%
CC(OC(=O)c1ccccc1NCCO)C(=O)Nc1ccnn1C(C)C (stereo not given) 53.2%
CCOc1ccc(CNC(=O)C2CCCN(c3nnc(C)c4c(C)n(-c5ccccc5)nc34)C2)cc1 (stereo not given) 12.6%
Cc1cccc(N(C)C(=O)CN2C(=O)COc3ccc(S(=O)(=O)N4CCCCCC4)cc32)c1 7.15%
CN(C(=O)c1ccc(NC(=O)Cc2cccc(NC(=O)C3CCN(C(=O)c4ccccc4)CC3)c2)cc1)C1CC1 26%
O=c1c2c(nc3n1CCCCC3)sc1c(O)cccc12 14.5%
C=CCn1c2ccccc2c2nnc(SCc3[nH]c(=O)[nH]c3C(=O)CCCCC(=O)OCC)nc21 71.5%
Cc1ccc(-n2c(SCC(=O)NCc3ccc4c(c3)OCO4)nnc2-c2cccnc2)c(C)c1 12.5%
C=C1c2c(Cl)ccc(O)c2C(O)=C2C(=O)[C@]3(O)C(O)=C(C(N)=O)C(=O)[C@@H](N(C)C)[C@@H]3[C@@H](O)C12 (stereo not given in full) 13.9%
NC1=CC(=O)C(=O)c2cccnc21 19.5%
O=C(CC1SCCNC1=O)Nc1ccc(Cl)cc1 (stereo not given) 12.1%
Cc1c(CC(=O)N2CCN(C(=O)C3COc4ccccc4O3)CC2)c(=O)oc2c(O)c(O)ccc12 (stereo not given) 8.45%
CCCn1c(N)c(C(=O)CSc2nnc(-c3cccnc3)n2-c2ccc(C)cc2C)c(=O)[nH]c1=O 13.8%
O=c1ccc2c(-c3ccccc3S(=O)(=O)O)c3ccc(O)c(O)c3oc-2c1O 67%

inhibition, inactive:
Cc1ccc(C(NC(=O)C2CCN(CCOc3ccc(Cl)cc3Cl)CC2)c2ccccn2)cc1 (stereo not given) 0.23%
Cc1nn(-c2ncc(C(F)(F)F)cc2Cl)c(=O)n1-c1ccccc1 -0.89%
O=C(c1cn(-c2ccccc2)nc1-c1cc2ccccc2oc1=O)N1CCOCC1 -4.12%
COCCNC(=O)Nc1ccc2nc(-c3ccco3)c(-c3ccco3)nc2c1 5.72%
O=C(CNCc1ccco1)Nc1cc(S(=O)(=O)N2CCOCC2)ccc1N1CCCC1 -1.42%
CC(CCO)Nc1nc2c([nH]1)c(=O)n(C)c(=O)n2C (stereo not given) 1.44%
COc1ccc(CNC(=O)c2cc(C(=O)C3CC3)c[nH]2)cc1 1.47%
Cc1cc(NC(=O)CSCC(=O)NC(C)c2ccccc2)no1 (stereo not given) 0.39%
CN(CC(=O)Nc1ccc(F)cc1)CC(=O)Nc1ccc(Cl)c(S(=O)(=O)N2CCOCC2)c1 0.32%
CCc1ccc(CN(C)C(C)C(=O)Nc2ccc(S(=O)(=O)N3CCCC3)cc2)cc1 (stereo not given) -1.11%
O=C(NNc1c2ccccc2nc2ccccc12)c1cc2ccccc2cc1O 1.57%
O=C(COc1ccc(S(=O)(=O)NCCc2ccccc2)cc1)N1CCCC1 -1.2%
CN(C)c1ccc(N/C=C/C(=O)C(F)(F)F)cc1 -4.29%
CCOC(=O)N1CCC(c2cc(=O)n(-c3ccccc3)[nH]2)CC1 -2.37%
CCOc1ccc(-n2c(SCC(=O)NC3CCS(=O)(=O)C3)nnc2-c2cccnc2)cc1 (stereo not given) 3.68%
CCOc1ccc(S(=O)(=O)N2CCCCC2)cc1NC(=O)CN1CCCC1c1cccs1 (stereo not given) 0.05%
Cc1cc2ccccc2n1CCNC(=O)COc1ccc2ccccc2c1 0.15%
C=CCn1cc(C(=O)NCc2ccc(Cl)cc2)c(=O)c2cc(S(=O)(=O)N(CC)CC)ccc21 0.48%
COc1cc(C(=S)N2CCOCC2)ccc1O -2.83%
O=C(Nc1ccc(OC(F)(F)F)cc1)c1ccc2c(c1)no[n+]2[O-] -0.65%
CC(=O)Nc1ccc(CN2CCC(Oc3ccc(C(=O)N4CCCC4)cc3)CC2)cc1 3.99%
OC[C@@H]1CN(Cc2ccc(Cl)cc2)C[C@H](n2cnc3c(NCc4ccncc4)ncnc32)O1 2.98%
CCc1cc2c(N3CCN(c4nnc(CC)s4)CC3)ncnc2s1 4.08%
O=c1cc(CO)oc(CN2CCC(Cc3ccccc3)CC2)c1O -3.76%
CC(C)CNS(=O)(=O)c1ccc(C(=O)Nc2ccc3c(c2)OCO3)cc1 -0.58%
CCOC(=O)CN(C(=O)COc1nc(C)cc(C)c1C#N)c1ccc(Cl)cc1 0.28%
Nc1nc2n(n1)C(c1ccco1)CC(c1ccc(Cl)c(Cl)c1)N2 (stereo not given) 0.66%
Oc1c(CN2CCN(c3ccc(F)cc3)CC2)cc(Cl)c2cccnc12 -0.1%
NS(=O)(=O)c1ccc(CCNC(=O)Nc2ccc(Cl)cc2)cc1 -1.53%
O=C(Nc1ccc(S(=O)(=O)Nc2ncccn2)cc1)c1cncc(Br)c1 1.84%
